From PubChem BioAssay

Test: NFkB reporter suppression in cystic fibrosis bronchial cells – cell-based, uHTS hits, panel, cytotoxicity readout, dose response (AID 624344)
Settings: CF bronchial epithelial cells, PAF-induced NFkB reporter inhibition, with PAF, run 1; at 79 µM (top of the series) unless noted

| Structure (SMILES) | inhibition |
| --- | --- |
| COc1ccc(-c2csc3ncnc(NCCN4CCOCC4)c23)cc1 | 112% |
| O=C1OC(c2ccccc2)(c2cc(Br)ccc2O)c2ccccc21 (configuration not stated) | 105% |
| CCCCCCCCCc1nc2sc3c(c2c(=O)n1NC(=O)c1ccc([N+](=O)[O-])cc1)CC(C)(C)OC3 | 80.5% |
| O=[N+]([O-])c1cccc(NC(=S)Nc2nc(-c3ccccc3Cl)cs2)c1 | 108% |
| Cn1c(SC2=CS(=O)(=O)c3ccccc32)nc2ccccc21 | 101% |
| c1cc(-c2cnc3cccnn23)c2cccnc2c1 | 114% |
| O=C(c1nnsc1S(=O)(=O)c1ccc(Cl)cc1)N1CCOCC1 | 96% |
| CC(=O)Nc1ccc(Nc2nc(-c3sc(NC(C)=O)nc3C)cs2)cc1 | 103% |
| O=C1OC(Nc2nc(-c3ccc(F)cc3)cs2)c2ccccc21 (configuration not stated) | 102% |
| CCC1(O)CC2CN(CCc3c([nH]c4ccccc34)C(C(=O)OC)(c3cc4c(cc3OC)N(C=O)C3C(O)(C(=O)OC)C(OC(C)=O)C5(CC)C=CCN6CCC43C65)C2)C1 (configuration not stated) | 107% |
| CC1=C(C(=O)OCc2ccc3c(c2)OCO3)C(c2ccc(O)c([N+](=O)[O-])c2)NC(=O)N1 (configuration not stated) | 94.5% |
| CCC(Oc1ccccc1)C(=O)Nc1ncc([N+](=O)[O-])s1 (configuration not stated) | 112% |
| CC(C)C[C@H]1CNC(=S)N1C[C@H]1CCCN1C[C@H](Cc1ccccc1)N1C[C@H](Cc2ccc(O)cc2)N(CC2CCCCCC2)C1=S | 103% |
| CN1CCC(OC(=O)c2cc3cc(Cl)cc(Cl)c3oc2=O)CC1 | 108% |
| Cc1cccc(NC(=O)c2nc[nH]c2C(=O)NCCCNC(=O)c2[nH]cnc2C(=O)Nc2cccc(C)c2)c1 | 97.6% |
| N#Cc1c(-c2ccc(Cl)cc2)n(O)c2ccccc12 | 111% |
| CCOC(=O)c1c(C)c2c(=O)[nH]cnc2n1-c1ccccc1 | 110% |
| Fc1cccc(Cl)c1/C=N/Nc1c(Cl)cncc1Cl | 101% |
| CCOc1ccc(C(C(=O)NCC2CCCO2)N(Cc2cccs2)C(=O)c2snc(C(N)=O)c2N)cc1 (configuration not stated) | 99.5% |
| CC(=O)Nc1ccc(-c2ccnc3c2CC(C(=O)NCc2ccco2)O3)cc1 (configuration not stated) | 70% |
| Cc1nc([N+](=O)[O-])c(Sc2nc3ccc([N+](=O)[O-])cc3[nH]2)n1Cc1ccccc1 | 101% |
| O=C(COC(=O)c1c2c(nc3ccccc13)CCN(Cc1ccccc1)C2)Nc1c(F)cccc1F | 79.5% |
| COc1ccc(-c2cnc(N)nc2-c2ccc(OC)cc2O)cc1 | 112% |

Test: as above
Settings: CF bronchial epithelial cells, PAF-induced NFkB reporter inhibition, with PAF, run 2; at 79 µM (top of the series) unless noted

| Structure (SMILES) | inhibition |
| --- | --- |
| Cc1cnc(C=O)c2cccc([N+](=O)[O-])c12 | 106% |
| O=C(NNC(=S)Nc1cccc(C(F)(F)F)c1)c1cccc(Cl)c1 | 93.8% |
| CN1CCN(S(=O)(=O)c2ccc(Sc3nnnn3-c3ccccc3)c([N+](=O)[O-])c2)CC1 | 99.5% |
| CCOc1ccc(Nc2ncnc3ccc([N+](=O)[O-])cc23)cc1 | 107% |
| COc1cc(CCc2ccccc2)c(C(=O)O)c(O)c1C/C=C(/C)CCC=C(C)C | 114% |
| Cc1ccc(Sc2c(C=O)c3ccccc3n2C)cc1 | 104% |
| COc1ccc(S(=O)(=O)N2c3ccc(F)cc3CCC2C)cc1 (configuration not stated) | 71.7% |
| Cc1ccc(N(C)C(=O)c2cc(S(=O)(=O)N3CCCCC3)c[nH]2)cc1 | 79% |
| COC(=O)c1ccc(-c2ccc(OC)c([C@H]3[C@H]4C=CC[C@@H](C)[C@@H]4C(=O)N3Cc3ccccc3)c2)cc1 | 80% |
| CC1(C)CC(=O)C=C(NC2=CC3OC(c4ccccc4)OCC3OC2=O)C1 (configuration not stated) | 114% |
| NC(c1csc(NC(=O)Nc2cccc(Cl)c2)n1)c1ccccc1Cl (configuration not stated) | 101% |
| CCOC(=O)N1CCC(NC(=O)c2ccc3c(c2)N=C(C)c2c(C)ccc(C)c2S3)CC1 | 115% |
| Cc1ccc(-c2cc(C(=O)N(C)Cc3cnn(C)c3C)c3cc(Br)ccc3n2)cc1 | 102% |
| Cc1ccc(NS(=O)(=O)c2ccc(-c3cnc(C4CC4)o3)cc2)c(C)c1 | 111% |
| CC(=O)Nc1ccc(NC(=O)COC(=O)c2c3c(nc4ccccc24)CCN(Cc2ccccc2)C3)cc1 | 89.8% |
| C[C@]12CCC(O)CC1CCC1C2CC[C@]2(C)C(c3cc(C(F)(F)F)n[nH]3)CCC12 (some centres not stated) | 99.6% |
| COc1ccc(-c2csc3ncnc(NCCN4CCOCC4)c23)cc1 | 100% |
| O=C1OC(c2ccccc2)(c2cc(Br)ccc2O)c2ccccc21 (configuration not stated) | 116% |
| CCCCCCCCCc1nc2sc3c(c2c(=O)n1NC(=O)c1ccc([N+](=O)[O-])cc1)CC(C)(C)OC3 | 115% |
| O=[N+]([O-])c1cccc(NC(=S)Nc2nc(-c3ccccc3Cl)cs2)c1 | 99.8% |

| Structure (SMILES) | inhibition |
| --- | --- |
| Cn1c(SC2=CS(=O)(=O)c3ccccc32)nc2ccccc21 | 102% |
| c1cc(-c2cnc3cccnn23)c2cccnc2c1 | 105% |
| O=C(c1nnsc1S(=O)(=O)c1ccc(Cl)cc1)N1CCOCC1 | 85.4% |
| CC(=O)Nc1ccc(Nc2nc(-c3sc(NC(C)=O)nc3C)cs2)cc1 | 110% |
| O=C1OC(Nc2nc(-c3ccc(F)cc3)cs2)c2ccccc21 (configuration not stated) | 113% |
| CCC1(O)CC2CN(CCc3c([nH]c4ccccc34)C(C(=O)OC)(c3cc4c(cc3OC)N(C=O)C3C(O)(C(=O)OC)C(OC(C)=O)C5(CC)C=CCN6CCC43C65)C2)C1 (configuration not stated) | 78.2% |
| CC1=C(C(=O)OCc2ccc3c(c2)OCO3)C(c2ccc(O)c([N+](=O)[O-])c2)NC(=O)N1 (configuration not stated) | 89% |
| CCC(Oc1ccccc1)C(=O)Nc1ncc([N+](=O)[O-])s1 (configuration not stated) | 98.9% |
| CC(C)C[C@H]1CNC(=S)N1C[C@H]1CCCN1C[C@H](Cc1ccccc1)N1C[C@H](Cc2ccc(O)cc2)N(CC2CCCCCC2)C1=S | 112% |
| CN1CCC(OC(=O)c2cc3cc(Cl)cc(Cl)c3oc2=O)CC1 | 97.8% |
| Cc1cccc(NC(=O)c2nc[nH]c2C(=O)NCCCNC(=O)c2[nH]cnc2C(=O)Nc2cccc(C)c2)c1 | 75.5% |
| N#Cc1c(-c2ccc(Cl)cc2)n(O)c2ccccc12 | 103% |
| CCOC(=O)c1c(C)c2c(=O)[nH]cnc2n1-c1ccccc1 | 104% |
| Fc1cccc(Cl)c1/C=N/Nc1c(Cl)cncc1Cl | 104% |
| CCOc1ccc(C(C(=O)NCC2CCCO2)N(Cc2cccs2)C(=O)c2snc(C(N)=O)c2N)cc1 (configuration not stated) | 92.5% |
| CC(=O)Nc1ccc(-c2ccnc3c2CC(C(=O)NCc2ccco2)O3)cc1 (configuration not stated) | 78% |
| Cc1nc([N+](=O)[O-])c(Sc2nc3ccc([N+](=O)[O-])cc3[nH]2)n1Cc1ccccc1 | 112% |
| O=C(COC(=O)c1c2c(nc3ccccc13)CCN(Cc1ccccc1)C2)Nc1c(F)cccc1F | 74% |
| COc1ccc(-c2cnc(N)nc2-c2ccc(OC)cc2O)cc1 | 102% |
